Screens as filed in PubChem BioAssay.
CRFBP-R2 agonist – agonists of human CRF-binding protein/CRF-R2 receptor complex; HEK293 CRF-R2/CRF-BP, calcium dye fluorescence (FLIPR); percent of saturating CRF peptide response; activation, % at 13.2 µM; 350,000 compounds, 0.46% hits; AID 588473;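 active = activation of at least 50%, plus an integration ratio under a set limit after plate pattern correction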
CRFR2-BP antag – antagonists of CRF-binding protein/CRF-R2 receptor complex; HEK293 CRF-R2/CRF-BP, CRF-induced calcium fluorescence; 350,000 compounds, 0.59% hits; inhibition, % at 11.8 µM;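 active = inhibition of the ligand-induced calcium signal above about 50% at the single tested concentration, limit read from the data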
TMEM16A inh – blocks the mouse calcium-activated chloride channel TMEM16A; AID 588511; 310,000 compounds, 1.2% hits; HEK293 TMEM16A/YFP iodide influx fluorescence, ionomycin; Q8BHY3; normalized B-score (activity score, 25-100; higher = stronger inhibition) at 10 µM;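 active = ratio plate-corrected score three or more library SD toward inhibition, starting fluorescence score within five deviations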;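 note: score derived from kinetic fluorescence span divided by baseline fluorescence per well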
Target sequence (Q8BHY3 whole entry, looked up): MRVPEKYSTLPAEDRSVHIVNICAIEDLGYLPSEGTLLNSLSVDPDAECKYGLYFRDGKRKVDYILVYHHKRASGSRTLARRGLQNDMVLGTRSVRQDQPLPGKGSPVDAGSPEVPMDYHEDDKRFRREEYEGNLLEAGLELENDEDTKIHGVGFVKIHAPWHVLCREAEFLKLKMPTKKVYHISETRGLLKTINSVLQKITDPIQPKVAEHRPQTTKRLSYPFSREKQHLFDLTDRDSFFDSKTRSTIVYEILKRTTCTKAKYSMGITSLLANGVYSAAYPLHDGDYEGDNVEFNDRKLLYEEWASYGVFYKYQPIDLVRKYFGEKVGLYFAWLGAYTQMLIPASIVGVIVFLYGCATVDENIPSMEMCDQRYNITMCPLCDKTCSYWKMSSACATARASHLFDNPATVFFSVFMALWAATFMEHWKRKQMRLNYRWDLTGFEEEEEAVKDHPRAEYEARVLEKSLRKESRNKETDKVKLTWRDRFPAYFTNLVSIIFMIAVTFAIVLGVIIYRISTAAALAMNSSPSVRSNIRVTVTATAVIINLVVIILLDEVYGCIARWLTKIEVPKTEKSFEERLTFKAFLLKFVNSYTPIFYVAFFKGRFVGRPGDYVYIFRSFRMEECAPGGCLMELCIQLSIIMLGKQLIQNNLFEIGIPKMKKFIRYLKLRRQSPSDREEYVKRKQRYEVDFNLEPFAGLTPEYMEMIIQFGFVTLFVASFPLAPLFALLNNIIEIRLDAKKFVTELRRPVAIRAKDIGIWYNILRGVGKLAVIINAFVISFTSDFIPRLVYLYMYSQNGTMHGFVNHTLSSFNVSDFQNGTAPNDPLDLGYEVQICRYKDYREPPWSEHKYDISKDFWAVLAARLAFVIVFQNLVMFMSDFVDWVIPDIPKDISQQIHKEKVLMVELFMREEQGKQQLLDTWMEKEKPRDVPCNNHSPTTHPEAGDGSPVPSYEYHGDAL
ANO1 activ – activates or potentiates the mouse TMEM16A chloride channel; Q8BHY3; HEK293 TMEM16A/YFP-H148Q/I152L, iodide quench fluorescence; hits give low values; B-score at 10 µM; 340,000 compounds, 0.3% hits; AID 623877;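 active = fluorescence-ratio B-score plate-corrected deviation score at least 3 library SD below zero, with starting fluorescence score within 5 deviations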;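 note: channel opened by trigger with iodide after compound preincubation; score built on the fluorescence ratio of max minus min over baseline; more negative score means more quench and so TMEM16A activation or potentiation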
MPTP block – permeability transition pore inhibition; isolated mouse mitochondria, Ca2+ swelling absorbance, 30 min; inhibition, % at 10 µM; 360,000 compounds, 1.4% hits;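 active = inhibition of 50% or more, scaled per plate between neutral and stimulator controls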
NR3A LBD binder – modulates the human NR3A ligand-binding domain | NR3A LBD differential scanning fluorimetry, Tm shift; 0% = protein alone, 100% = glycine-bound protein | Tm shift relative to glycine control, % at 25 µM | 340,000 compounds, 2.5% hits | AID 1259313;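 active = melting temperature shift of at least 10% of the positive control shift, at one fixed dose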
MPTP counter – Rhodamine 123 counter-screen of mitochondrial pore hits | inhibition, % at 10 µM | AID 624504 | isolated mitochondria, membrane potential, Rhodamine 123 fluorescence | shares compounds with MPTP block | 5,000 compounds, 78% hits; in the data active = inhibition above about 22%
MPTP swell DR – MPTP inhibition, dose response swelling confirmation; shares compounds with MPTP block; isolated mitochondria swelling, absorbance; IC50, µM; 780 compounds, 58% hits; in the data active = IC50 below about 20 µM
MPTP counter DR – counter-screen for mitochondrial permeability transition pore inhibitors, dose response; shares compounds with MPTP block; isolated mitochondria counterscreen, fluorescence read-out; IC50, µM; 780 compounds, 49% hits; AID 651564; in the data active = IC50 below about 80 µM
A number is an active result; 0 = inactive; - = not tested or not shown. This is a sample that favours compounds with a hit; in the whole collection about 5.1% have one here.

SMILES	CRFBP-R2 agonist	CRFR2-BP antag	TMEM16A inh	ANO1 activ	MPTP block	NR3A LBD binder	MPTP counter	others
CCc1c(-c2ccccc2OC)ncn1Cc1cccc(-c2ccccc2)c1	-	-	-	-	0	-	-
Cc1nn(-c2ccccc2)c(C)c1/C=N/n1cnnc1	0	0	0	0	0	0	-
CC(=O)c1c(C)[nH]c(C(=O)OCC(=O)N(Cc2ccccc2)C(C)(C)C)c1C	0	0	-	0	0	0	-
CCOC(=O)c1sc(NC(=O)Nc2ccc(F)cc2)nc1C	0	0	0	0	73	0	84
O=C(Cn1cnc2c(oc3ccccc32)c1=O)N1CCCc2ccccc21	0	0	0	0	0	0	-
COc1ccc(Cl)cc1S(=O)(=O)NC(C)C(=O)NCc1cccnc1 (stereo unspecified)	0	0	0	0	0	0	-
O=C(Nc1nc2ccccc2s1)c1ccc(F)cc1	0	0	0	0	0	0	-
COc1ccc(CCNCC(=O)Nc2ccc(C)c(S(=O)(=O)N(C)C)c2)cc1	0	0	0	0	68	0	0	MPTP swell DR=0;MPTP counter DR=74
S=C(NCc1ccc(Cl)cc1Cl)Nc1ccccc1	0	0	0	0	95	13	95
COc1ccc(C(CC(=O)NCc2ccco2)c2ccc(F)cc2)cc1 (stereo unspecified)	0	0	0	0	0	0	-
S=C(NCc1cccs1)Nc1cccc(Cl)c1	0	0	0	0	91	0	98
Cc1ccc(C)c(NC(=O)c2ccccc2NS(=O)(=O)c2cc([N+](=O)[O-])ccc2C)c1	63	78	0	0	92	17	58
Cn1c(N)c(C(=O)COC(=O)CNC(=O)c2ccccc2Cl)c(=O)n(C)c1=O	0	0	-	0	0	0	-
COC(=O)[C@@]1(Cc2ccccc2)[C@H]2C(=O)N(C)C(=O)[C@H]2[C@H]2CN=C(SCc3ccccc3)N21	0	0	-	-	0	0	-
CN1CCN(CCCC(=O)c2ccc(C3CCCC3)cc2)CC1	0	0	0	0	78.7	0	0	MPTP swell DR=5.91;MPTP counter DR=19
C=CCNc1ccccc1S(=O)(=O)NCc1ccccc1	0	0	-	-	0	0	-
O=C(NCCCN1CCCC1=O)Nc1cc(Cl)ccc1Cl	0	0	0	0	0	0	-
O=C(Nc1nnc(-c2ccccc2)o1)c1nc2ccccc2s1	139.6	0	0	0	62.6	0	0	MPTP swell DR=8.39;MPTP counter DR=77.7
CCCOc1ccc(-c2cn3ccccc3n2)cc1	0	0	0	0	0	0	-
N#CCC1(O)C(=O)N(Cc2ccccc2)c2ccccc21 (stereo unspecified)	-	-	-	-	0	-	-
C[C@@H]1COc2cc(N3CCN(Cc4ccccc4F)CC3)ccc2S(=O)(=O)N1	-	-	-	-	0	-	-
O=C(Nc1cccc(Cl)c1)Nc1nnc(-c2ccncc2)s1	0	0	0	0	101	27	55
CC(C)c1ccc(NC(=S)NC2CCCCCC2)cc1	0	0	0	0	74	0	87
Cc1cccc(-c2cccc(NC(=O)C3CCCN(C(=O)c4csc(C)n4)C3)c2)c1 (stereo unspecified)	0	0	0	0	0	0	-
CCOCc1cc(CN2CCC(n3nccc3NC(=O)C3CC3)CC2)ccc1OC	0	0	-	0	0	0	-
SMILES	CRFBP-R2 agonist	CRFR2-BP antag	TMEM16A inh	ANO1 activ	MPTP block	NR3A LBD binder	MPTP counter	others
COCCN(C(=S)Nc1ccc(OC)c(Cl)c1)C1CCN(C(C)=O)CC1	0	0	-	-	0	-	-
CCOC(=O)Cn1c(=N)n(CCOc2ccc3ccccc3c2)c2ccccc21	0	0	0	0	91	0	0	MPTP swell DR=4;MPTP counter DR=26
O=C1CSC(=S)N1/N=C/c1cc(Br)c(O)c(Br)c1	185	0	0	0	83	0	66
Cn1c(N)c(N2CCCCC2)c(=O)n(CC(=O)Nc2cccc(C#N)c2)c1=O	0	0	-	0	0	0	-
CCOC(=O)c1cc2c(c(CCO)n1)[C@H](CCO)N(S(=O)C(C)(C)C)C2 (stereo partly specified)	0	0	-	-	0	0	-
Cc1ccccc1NC(=S)Nc1ccccc1	0	0	0	0	0	0	-
CC(C)CSC1=NSC2=NC(=O)/C(=C\c3cccs3)C(=N)N12	70	75	0	0	100	11	93
Cc1ccc(NC(=S)NCc2ccc(Cl)cc2)c(OC(F)F)c1	0	0	0	0	62	0	97
CCNc1nc(SCC(=O)Nc2ccccc2)nc(N2CCOCC2)n1	0	0	0	0	0	0	-
Cc1cc(OCC(=O)Nc2ccncc2)cc(C)c1Cl	0	0	0	0	94	0	84
N#Cc1ccc(Sc2nc3ccccc3[nH]2)cc1C#N	0	0	0	0	0	0	-
N=c1c2c(-c3ccccc3)c(-c3ccccc3)n(Cc3ccco3)c2ncn1CCCN1CCOCC1	0	0	0	0	71	0	0
CC(C)(C)c1ccc(/C=N/NC(=O)CN2CCS(=O)(=O)CC2)cc1	0	0	0	0	0	0	-
Cc1ccccc1C1NC(c2ccccc2C)C(C)C(=O)C1C (stereo unspecified)	0	0	0	0	0	0	-
COc1cc(CNc2ncnc3c2[nH]c2ccc(C)cc23)cc(OC)c1	0	0	0	0	86.0	0	83.2
C=CCNCCOc1ccc(C(C)(C)c2ccccc2)cc1	0	0	0	0	77.6	0	0	MPTP swell DR=14.9;MPTP counter DR=0
COc1cc(OC)cc(C(=O)N/N=C\c2ccoc2)c1	0	0	0	0	0	0	-
O=[N+]([O-])c1ccc(NN=Cc2cc(Br)ccc2O)nc1	0	0	-	0	75	31	59
NS(=O)(=O)c1ccc(NC=C2C(=O)OC3(CCCCC3)OC2=O)cc1	0	0	0	0	0	0	-
COc1ccccc1N(C(C)=O)C1=C(Cl)C(=O)c2ccccc2C1=O	0	0	-	-	51	-	95
COc1ccccc1-c1sc2ccccc2c1-c1ccc2c(c1)OCCO2	0	0	-	0	0	0	-
COc1cccc(CNC(=S)Nc2ccc3c(c2)c(=O)n(C)n3Cc2ccc(F)cc2)c1	-	-	-	-	0	-	-
COc1ccc(N2CCN(c3ncnc4c3cnn4-c3ccc(C)cc3C)CC2)cc1	0	0	0	0	0	0	-
Cc1ccc(/C=C2\SC(=S)N(/N=C/c3cc([N+](=O)[O-])ccc3O)C2=O)o1	0	0	0	0	72.2	0	0
O=C(COc1ccc(Br)cc1)Nc1ccncc1	0	0	0	0	55	0	58
CN(C)CCNC(=O)c1ccc(Sc2ccc(Br)cc2)c([N+](=O)[O-])c1	0	0	0	0	101.9	0	0	MPTP swell DR=5.77;MPTP counter DR=0
